The results in this text go back to PubChem BioAssay AID743364 (National Center for Advancing Translational Sciences (NCATS), 2014).

The source made the active and inactive calls. Calls come from the whole dose curve; as a rule, active = well fitted curve in the direction sought with a large enough effect; inactive = no such curve, though single readings can be large or run the other way.

The test is described as follows: qHTS profiling of inhibitors of Plasmodium falciparum (3D7) proliferation (acoustic dispense). The note with it: P. falciparum 3D7 in erythrocytes, SYBR Green, 72 h; series mostly up to 49.8 µM; activity change: at the top concentration. The source says:
Plasmodium falciparum is a virulent malarial parasite that kills 1-2 million people worldwide each year. Transmitted by mosquitoes, the sporozoite form of the parasite enters the blood stream to infect hepatocytes, where they become merozoites that infect red blood cells (erythrocytes). Within erythrocytes, merozoites begin a […] cycle of growth and division, after which the parasite is released to infect new red blood cells. Gametocytes, which form within erythrocytes as well, circulate in the bloodstream and are ingested by the mosquito, thereby completing the life cycle. To profile malarial isolates for differential chemical responses and to identify inhibitors of malarial growth, an assay that measures P. falciparum growth and replication within erythrocytes was employed. This assay uses a DNA binding fluorescent dye (SYBR Green) to detect parasite DNA following cell lysis. Because mature erythrocytes lack DNA, only Plasmodium-derived DNA is detected.
The SYBR Green viability assay was adapted from a method described previously (Plouffe et al., 2008). For screening 3 ul culture medium was dispensed into 1536 well black clear bottom plates (Aurora Biotechnologies) using a Multidrop Combi (Thermo Fisher Scientific Inc.), 23 nL of compounds in DMSO were added by an acoustic dispenser (EDC Biosystems), and 5 ul of erythrocytes infected with P. falciparum (0.3% parasitemia, 2.5% hematocrit final concentration) were added. The plates were incubated at 37 C in a humidified incubator in 5% CO2 for 72 h, and 2 ul lysis buffer (20 mM Tris HCl, 10 mM EDTA, 0.16% saponin, 1.6% triton X, 10X SYBR Green I supplied as 10,000X […] by Invitrogen) was added to each well. The plates were mixed for 25 sec with gentle shaking and incubated overnight at room temperature in the dark. The following morning, fluorescence intensity at 485(14) nm excitation and 535(25) nm emission wavelengths was measured on an EnVision (Perkin Elmer) plate reader. Plate reads were normalized relative to the control inhibitor (0.29 uM artemisinin) and vehicle (DMSO) wells present on each plate and then corrected by an algorithm using vehicle-only control plates at the beginning and end of the compound plate stack.
On to `CN1C(=O)C[C@H](C(=O)N[C@@H](Cc2cnc[nH]2)C(=O)N2CCC[C@@H]2C(N)=O)NC1=O`, for which the “activity change” value was 94.2% (inactive).
On to `C[C@H]1CCCC=CC2C[C@H](O)C[C@@H]2[C@H](O)C=CC(=O)O1` (stereo not given in full), for which the “activity change” value was -0.681% (inactive).
Then `O=c1[nH]c2ccc(Cl)cc2c(N[C@@H]2CN3CCC2CC3)c1-c1nc2ccccc2[nH]1`, with 0.942% (inactive); and `CC(C)(N)CNC(=O)CC1CCC2(CC1)OOC1(O2)C2CC3CC(C2)CC1C3` (stereo not given), with 0.389% (inactive).
Then `O=C(C[C@@H]1NCCC[C@@H]1O)Cn1cnc2ccccc2c1=O`, with -1.69% (inactive); and `C[C@]12O[C@H](C[C@@]1(O)C(=O)O)n1c3ccccc3c3c4c(c5c6ccccc6n2c5c31)CNC4=O`, with 0.751% [at 4.15 µM] (inactive).
On to `CC1=C(O)C(=O)C=C2C1=CC=C1[C@@]2(C)CC[C@@]2(C)[C@@H]3C[C@](C)(C(=O)O)CC[C@]3(C)CC[C@]12C`, for which the “activity change” value was 2.81% (inactive).
Then `CC=C(C)C(=O)N[C@@H](c1ccccc1)[C@@H](O)C(=O)O[C@H]1C[C@@]2(O)[C@@H](OC(=O)c3ccccc3)[C@@H]3[C@]4(OC(C)=O)CO[C@@H]4C[C@H](O)[C@@]3(C)C(=O)[C@H](OC(C)=O)C(=C1C)C2(C)C`, with 1.68% (inactive); and `COC(=O)[C@@]1(OC)C[C@@H]2O[C@@]1(C)n1c3ccccc3c3c4c(c5c6ccccc6n2c5c31)C(=O)N(C)C4`, with 0.473% [at 16.5 µM] (inactive); and `COC1=CC(C)=C[C@@H](C)[C@@H](O)[C@@H](C)CC(C)=CC=C[C@H](OC)[C@H]([C@@H](C)[C@@H](O)[C@H](C)[C@@]2(O)C[C@@H](O)[C@H](C)[C@@H](C(C)C)O2)OC1=O`, with 1.19% (inactive).
Take `CC(=O)N(O)CCCP(=O)(O)O`: the “activity change” value is 9.16% (inactive).
For `CC(=O)Nc1nnc(S(N)(=O)=O)s1`, the “activity change” value was 67.7% (inactive).
Then `CC(=Cc1csc(C)n1)[C@@H]1C[C@H]2O[C@@H]2CCC[C@H](C)[C@@H](O)[C@@H](C)C(=O)C(C)(C)[C@@H](O)CC(=O)O1`, with 0.503% (inactive); and `C[C@@H]1C[C@@H]([C@H](O)CC2CC(=O)NC(=O)C2)C(=O)[C@@H](C)C1`, with -0.385% (inactive).
With `CO[C@H]1CCC(O[C@H]2C[C@H]([C@]3(C)CC[C@]4(C[C@H](O)[C@@H](C)[C@@H]([C@@H](C)C=C(C)C(=O)[C@H](C)C[C@H](C)C(=O)O)O4)O3)O[C@]3(O[C@@H]([C@H]4O[C@@](O)(CO)[C@H](C)C[C@H]4C)C[C@H]3C)[C@H]2C)O[C@H]1C` (stereo not given in full), the “activity change” value was -0.523% (inactive).
